# Assay outcomes from PubChem BioAssay.
# FGF22 binding: shifts melting point of recombinant human FGF22; actives 1.5% (n = 340,000); recombinant FGF22 thermal shift, SYPRO orange fluorescence; percent of sucrose octasulfate shift, DMSO zero; activity (Tm shift, normalised), % at 9.99 µM; Q9HCT0; AID 651658;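 active means mean Tm shift, scaled 0 neutral to 100 positive control, at about 1.3% or above, every replicate too, limit read from the data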
# Target sequence (Q9HCT0 whole entry, looked up): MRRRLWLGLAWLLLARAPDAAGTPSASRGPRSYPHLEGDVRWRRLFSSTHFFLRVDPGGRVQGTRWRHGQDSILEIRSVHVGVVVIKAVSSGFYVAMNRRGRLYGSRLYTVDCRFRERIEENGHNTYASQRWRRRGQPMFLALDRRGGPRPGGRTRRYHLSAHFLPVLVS
# SIRT5 block: sirtuin-5 (human) deacylase inhibition; Q9NXA8; Purified SirT5, succinyl-peptide AMC, trypsin-coupled fluorescence; inhibition, % at 15 µM; actives 1.1% (n = 330,000); in the data active means inhibition above about 15%
# Casp6 inh: caspase-6 (human) enzyme inhibition; P55212; purified caspase-6, Z-VEID-R110 cleavage fluorescence; inhibition, % at 12.5 µM; actives 0.53% (n = 350,000); AID 686996;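 active means mean inhibition across replicates at least about 35%, with every replicate also reaching that limit, limit read from the data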;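 further: 0% = median of neutral control wells and 100% = no fluorescence left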
# Target sequence (P55212 24-179 limits assumed): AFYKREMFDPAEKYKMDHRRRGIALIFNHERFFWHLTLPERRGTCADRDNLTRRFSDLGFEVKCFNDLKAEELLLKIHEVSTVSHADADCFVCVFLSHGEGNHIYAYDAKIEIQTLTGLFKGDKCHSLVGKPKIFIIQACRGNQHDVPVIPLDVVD
# Target sequence (P55212 194-293 limits assumed): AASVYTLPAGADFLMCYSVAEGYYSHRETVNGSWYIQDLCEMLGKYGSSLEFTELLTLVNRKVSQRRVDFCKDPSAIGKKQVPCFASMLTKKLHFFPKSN
# ERAP1 HTS inh: inhibitors of human ERAP1 aminopeptidase | AID 652197 | Q9NZ08 | inhibition, % at 10.7 µM | actives 0.15% (n = 340,000) | recombinant ERAP1, Leu-AMC fluorescence, 60 min;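 active means mean replicate inhibition of at least 30%, or all replicates individually reaching that 30% level; inactive means mean below 30% and not every replicate reaching it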;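 further: 0% = neutral control wells and 100% = L-leucinethiol positive control wells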
# Numbers without * were called inactive; . = not tested or not shown; ! = not active in a repeat. Compounds with a hit are over-represented: about 3.1% of the library has one in this group of screens.
SMILES,FGF22 binding,SIRT5 block,Casp6 inh,ERAP1 HTS inh
CCN1CCN(c2ccc(S(=O)(=O)N3CCCCC3)cc2NC(=O)c2ccccc2)CC1,0,2,-5,103*
O=C(Nc1cc(F)ccc1F)N1CC(=O)N2[C@H](C1)[C@H](c1ccc(C#CC3CCCCC3)cc1)[C@@H]2CO,-1,18*,-2,-1
C[C@H](CO)N1C[C@H](C)[C@@H](CN(C)C(=O)Cc2ccccc2)Oc2ncc(-c3ccc(F)cc3)cc2C1=O,0,3,-1,1
CCCNC(=O)N(C)C[C@H]1Oc2ncc(C3=CCCC3)cc2C(=O)N([C@@H](C)CO)C[C@@H]1C,0,4,0,-2
Nc1nnc2cc(Cl)ccc2n1,44*,.,-9,-3
CC(=O)OCC1=C(C(=O)O)N2C(=O)[C@@H](NC(=O)CSc3ccncc3)[C@H]2SC1,0,0,38*,2
Cc1noc(C)c1S(=O)(=O)N(C)C[C@@H]1OCCCC[C@H](C)Oc2ccc(NC(=O)Cc3ccccc3)cc2C(=O)N([C@@H](C)CO)C[C@H]1C,1,1,-3,1
O=[N+]([O-])c1ccc(S(=O)(=O)N2CCN(c3ccccn3)CC2)cc1,43*,.,1,-4
O=C(N/N=C/c1ccoc1)c1ccccc1,0,1,23,1
CCCCCC(=O)NC(=S)Nc1cccc(C(C)=O)c1,44*,0,3,-2
C[C@H](CO)N1C[C@H](C)[C@@H](CN(C)Cc2ccccn2)Oc2ncc(Br)cc2C1=O,0,25*!,-2,-3
C[C@H](CO)N1C[C@H](C)[C@H](CN(C)S(=O)(=O)c2cn(C)cn2)Oc2ccc(NC(=O)C3CC3)cc2C1=O,0,-1,0,-2
CN(C)S(=O)(=O)c1cccc(C(=O)Nc2ccccc2)c1,43*,-2,1,-4
COc1ccccc1CC(=O)Nc1ccc(NC(=O)c2cccs2)cc1,0,3,-1,-3
O=C(Nc1ccc(N2CCN(c3ccc(O)cc3)CC2)cc1)Oc1ccccc1,0,0,-2,-2
C/C=C/c1ccc2c(c1)O[C@H](CN(C)C(=O)C1CCCCC1)[C@@H](C)CN([C@H](C)CO)S2(=O)=O,0,-4,2,2
Cc1cccc(CNC(=O)Cn2ccc3cc(S(=O)(=O)N4CCCCCC4)ccc32)c1,0,-1,-1,2
COCCNC(=O)[C@@H]1[C@@H](CO)[C@@H]2Cn3c(cccc3=O)[C@@H]2N1Cc1ccccc1OC,.,-2,.,.
C[C@@H]1CN([C@@H](C)CO)C(=O)c2cccc(NC(=O)NC3CCCCC3)c2O[C@H]1CN(C)S(=O)(=O)c1ccc(Cl)cc1,0,1,3,1
COCC#Cc1ccc2c(c1)O[C@@H](CN(C)S(=O)(=O)c1ccc(C)cc1)[C@@H](C)CN([C@@H](C)CO)S2(=O)=O,0,9,-2,-1
Cc1cc(-c2nnc(SCC(=O)c3ccc(F)cc3)o2)no1,44*,-3,1,-3
O=C1C(Nc2ccc(O)cc2)=C/C(=N/S(=O)(=O)c2cccs2)c2ccccc21,41,-4,99*,0
Cc1ccc(-n2nc3c(=O)n(CCCC(=O)NCCc4ccccc4)nc(C)c3c2C)cc1,0,-2,-3,0
COc1ccc(C#Cc2cnc3c(c2)C(=O)N([C@@H](C)CO)C[C@@H](C)[C@H](CN(C)C(=O)c2ccccc2F)O3)cc1,-1,10,3,2
CCn1ccnc1CNCc1cn(-c2cc(C)ccc2C)nc1-c1ccccc1,43*,1,0,-2
SMILES,FGF22 binding,SIRT5 block,Casp6 inh,ERAP1 HTS inh
O=C1C2C3C=CC(CC3)C2S(=O)(=O)C2C3C=CC(CC3)C12 (stereo not given),44*,.,-3,4
COc1ccc(CN2C[C@@H](O)COC[C@@H]3O[C@H](CC(=O)N4CCc5ccccc5C4)CC[C@H]32)cc1,0,17*,0,1
C[C@H](CO)N1C[C@H](C)[C@H](CN(C)C(=O)Nc2ccc3c(c2)OCO3)Oc2c(NC(=O)C3CCCCC3)cccc2C1=O,0,1,1,-1
C[C@H](NC(=O)C[C@H]1C=C[C@H](NC(=O)Cc2ccccn2)[C@H](CO)O1)c1ccccc1,0,1,-1,-2
O=C(C[C@H]1CC[C@@H]2[C@H](COC[C@@H](O)CN2C(=O)Nc2cccc(Cl)c2)O1)NCc1ccccc1F,0,0,2,-3
CO[C@@H]1CN(C)C(=O)c2cc(NC(=O)C3CC3)ccc2OC[C@H](C)N(C(=O)C2CCOCC2)C[C@@H]1C,0,-3,2,-4
O=C(CN1C(=O)NC2(CCCC2)C1=O)Oc1ccc2ccc(=O)oc2c1,0,2,-2,57*
CS(=O)(=O)N(CC(=O)N1CCOCC1)c1cccc(Cl)c1,0,0,3,34*
CC(C)NC(=O)C1(C)CCN1C(=O)c1ccc2c(c1)OCO2 (stereo not given),0,.,71*,2
COc1ccccc1-c1ccc2n(c1=O)C[C@H]1[C@H](CO)[C@@H](C(=O)N(C)C)N(CC3CCOCC3)[C@@H]21,0,1,-2,-5
C=CCn1c(SCC(=O)c2ccc(O)c(O)c2)nnc1-c1cccc(C)c1,0,0,21,5
CN(C)CC(=O)N[C@@H]1C=C[C@@H](CC(=O)NCc2ccc(Cl)cc2)O[C@H]1CO,0,7,-1,2
Cc1noc(C)c1NC(=O)Nc1ccc2c(c1)C(=O)N([C@@H](C)CO)C[C@@H](C)[C@H](CN(C)Cc1ccc(C(=O)O)cc1)OCCCC[C@H](C)O2,0,.,.,.
Cc1ccc(-c2csc(Nc3ccc(S(N)(=O)=O)cc3)n2)o1,43*,-3,.,2
CCOC(=O)NN1C(=O)c2ccccc2NC1c1ccc(OC)c(OC)c1 (stereo not given),43*,-10,1,3
O=C(O)Cc1ccc(C(=O)CSc2ccccc2)s1,0,12,49*,3
CC(=O)c1ccc(OC(=O)Cc2cccc3ccccc23)cc1,0,26*,-2,1
O=C(Nc1ccc2c(c1)[C@H]1C[C@H](CC(=O)N3CCc4ccccc4C3)O[C@H](CO)[C@H]1O2)Nc1ccccc1F,0,15*,2,2
O=C(Nc1ccc(F)cc1)N1CCN(C(=O)C2CCCO2)CC1 (stereo not given),0,5,82*,-5
Cn1c(=O)c2c(ncn2Cc2ccc(Cl)cc2)n(C)c1=O,44*,-1,0,-3
C[C@H](CO)N1C[C@H](C)[C@H](CN(C)Cc2ccc(Cl)c(Cl)c2)OCCCC[C@H](C)Oc2ccc(NS(=O)(=O)c3ccc(F)cc3)cc2C1=O,-1,-1,-1,4
Cc1noc(C)c1NC(=O)Nc1ccc2c(c1)CC(=O)N([C@H](C)CO)C[C@@H](C)[C@H](CN(C)C(=O)Nc1ccc3c(c1)OCO3)O2,0,0,-2,-2
